# Data as given in ChEMBL document CHEMBL3988442, “University of Dundee, Small-Polar-MMV Screening Library” (2021).
# About 13,000 (27%) of roughly 48,000 compounds showed an effect of 50% or more. This is one part of the list.
# System: Wolbachia pipientis
# Experiment: Anti-Wolbachia Cell-Based Screen
# Assay type: functional
# Design: scale not given: in the data most compounds retested in dose-response had high values
# Conditions: 5 µM
row,SMILES,Percent Effect [%]
1,CCOCCOC(C)C(=O)Nc1ccc2[nH]c(C)cc2c1 (configuration not stated),4.03
2,Cc1noc(C)c1CN1C[C@H](C)[C@]2(CCN(Cc3cccnc3)C2=O)C1.O=C(O)C(F)(F)F.O=C(O)C(F)(F)F,119.9
3,CN1CCC/C1=N\S(=O)(=O)c1ccc(NC(=O)Cc2cccs2)cc1,91.75
4,CCc1ccccc1OC1CN(C(=O)c2ccsc2)C1,-5.309
5,CN(C)C(=O)NC1COC2(CCN(Cc3ccc(N(C)C)cc3)CC2)C1 (configuration not stated),6.702
6,COc1ccc(CN2C[C@@H]3COC[C@]3(CN(C)C)C2)cc1.O=C(O)C(F)(F)F.O=C(O)C(F)(F)F,3.897
7,Cc1nc(CO[C@@H]2CN(Cc3cnn(C)c3)[C@@H]3COC[C@@H]32)cs1.O=C(O)C(F)(F)F,-7.827
8,CNC(=O)Cc1cc2nccc(-c3c(OC)cccc3OC)n2n1,105.1
9,O=C(O)C1c2nc[nH]c2CCN1Cc1ccccc1-c1ccccc1 (configuration not stated),-6.694
10,O=C(CC1CC1)N1CCC2(CC(=O)N(c3cccc(F)c3)C2)C1 (configuration not stated),-13.04
11,Cc1ccc(C(=O)NCCC2CN(c3cnn(C)c(=O)c3)CCO2)s1 (configuration not stated),76.89
12,CCOc1ccc(NC2CCN(C)C2=O)cn1 (configuration not stated),-24.45
13,Cc1ccc(CN2CCn3cc(CN4CCN(C)CC4)nc3C2)cc1.O=C(O)C(F)(F)F.O=C(O)C(F)(F)F.O=C(O)C(F)(F)F,108
14,COCCN(C(=O)c1ccccn1)c1nc2c(s1)CCc1c-2cnn1C,88.66
15,C=Cn1cc(CN2CCN(CC3(c4ccccc4)CC3)CC2)c(C)n1,101.3
16,Cn1cc(CNC2CC3(CCN(S(C)(=O)=O)CC3)c3ccccc32)cn1.O=C(O)C(F)(F)F (configuration not stated),94.6
17,CN(C)c1cncc(C2CCN(CC3(O)CCCCC3)CC2)n1,90.17
18,O=C(c1cscn1)N1CCC2(COc3ncccc3S(=O)(=O)N2)C1 (configuration not stated),87.78
19,Cc1ccc(CNC2(Cc3cc(CO)on3)COC2)o1,-19.01
20,CC1(C)CNC(=O)c2nc(C3CCCN(S(C)(=O)=O)C3)[nH]c2C1 (configuration not stated),-1.918
21,CN1CCOC(CNC(=O)CCCOCCc2ccccc2)C1 (configuration not stated),-8.698
22,O=C(c1cnccn1)N1CCN(Cc2csc(-c3ccccc3)n2)CC1,5.031
23,O=C(NCC(Cc1cccc(F)c1)N1CCCC1=O)c1cnccn1 (configuration not stated),-11.28
24,CC(=O)N1CC(=O)N(c2ccccc2)CC12CCN(Cc1ccsc1)C2 (configuration not stated),-2.634
25,Cc1nnc(NCC2(c3ccccc3)CC2)c(C#N)c1C,14.48

row,SMILES,Percent Effect [%]
1,CC(=O)Nc1ccc2nc(CN(C)Cc3snnc3C)ccc2c1,89.45
2,CC(CCNC(=O)NCCNc1cnccn1)c1ccccc1 (configuration not stated),0.7277
3,O=C(NCC1CCOC1)c1csc(-c2ccc(F)cc2)n1 (configuration not stated),81.86
4,OCc1csc(N2CCCN(Cc3ccc(F)cc3)CC2)n1,11.91
5,Cc1cc(C)n(C2CN(C(=O)c3cn4ccsc4n3)C2)n1,-20.57
6,Nc1nc2c(c(NC(=O)Nc3ccc(Cl)c(Cl)c3)n1)CCCC2,4.347
7,CN1C(=O)[C@H]2CC[C@@H]1CN(C(=O)c1sccc1S(N)(=O)=O)C2,0.6963
8,Nc1cc(CCC2CN(Cc3ccc(C(=O)O)cc3)CCO2)ccn1 (configuration not stated),7.558
9,O=C(NC1CC1)N1CC[C@@H](O)[C@@H]1Cc1ccccc1,101.4
10,Cc1nc(N2CCOCC2)nc2c1CN(CC(=O)N(C)C)CC2,-19.6
11,Nc1nccc(-c2cccc3ccnn23)n1,-5.19
12,CCOCCn1nc(C)cc1C(=O)N1CC[C@@](O)(COC)C(C)(C)C1,0.9121
13,Cc1cnc(NCCCN2CCCCC2CO)nc1 (configuration not stated),67.94
14,Cn1cc(-c2noc(C3(C)CCOCC3)n2)cn1,-4.622
15,CCCc1nccn1-c1ccc(C(C)O)cc1 (configuration not stated),-9.636
16,CN(C)c1cc(CNC(=O)Nc2nnc(C3CC3)s2)ccn1,137.2
17,CS(=O)(=O)NCC1CCN(Cc2cc3ccccc3[nH]c2=O)C1 (configuration not stated),5.413
18,O=C(O)C(F)(F)F.O=C(O)C(F)(F)F.c1ccc(CNCC2Cn3nnc(-c4ccncc4)c3CO2)nc1 (configuration not stated),9.944
19,CCc1nc(CN2CCCN(C(=O)C(C)n3cncn3)CC2)cs1 (configuration not stated),-3.687
20,Cc1ccccc1N1CCCN(C(=O)CC2CN(C(C)C)CCO2)CC1 (configuration not stated),116.5
21,Cc1cc2n(n1)CC(CNC1CCN(C3CC3)CC1)CN2 (configuration not stated),-6.962
22,O=C(N1CCCC(n2cncn2)C1)C1(c2ccc(Cl)cc2)CCC1 (configuration not stated),129.1
23,CN(C)c1ccccc1C(=O)N1C[C@@H](CN2CCCCC2)[C@@H](CO)C1,-1.886
24,O=C(O)CCNC(=O)C1(c2cccc(Br)c2)CCOCC1,-13.76
25,O=C(NC(CO)CO)c1coc(COc2cccc(F)c2)n1,9.537

row,SMILES,Percent Effect [%]
1,Cc1cc(N2CCCC2c2nnc3n2CCCCC3)nc(N)n1 (configuration not stated),170
2,CN1CCC(Cc2nc(-c3cnccn3)n(C3CCS(=O)(=O)C3)n2)CC1 (configuration not stated),-23.71
3,CO[C@H]1C[C@@H](O)C12CCN(CCCOc1ccc(C(N)=O)cc1)CC2,113.2
4,CC(NC(=O)N(C)Cc1ccsc1)c1ccc2c(c1)NC(=O)CO2 (configuration not stated),-9.283
5,Cc1cc2occ(CC(=O)N3CCC4(CCCN(C)C4=O)C3)c2cc1Cl (configuration not stated),-29.71
6,COc1ccc2cc(CN(C)C(C)c3nc(C(C)(C)C)no3)ccc2c1 (configuration not stated),-2.359
7,COc1ccccc1CC(=O)N1CCCC(n2nc(C)cc2C)C1 (configuration not stated),7.114
8,CNC(=O)C(C)CN(C)C(=O)Nc1ccc(Cl)cc1-n1cccc1 (configuration not stated),0.2413
9,COc1ncc(C)cc1NC(=O)COCC(F)(F)F,-3.698
10,Cc1ccc(OCC(=O)N2C[C@@H]3CN(C)CCO[C@@H]3C2)cc1.O=C(O)C(F)(F)F,-15
11,COCC1(CNC(=O)Nc2cc(F)ccc2OC)CCCC1,-0.947
12,Cc1cc(CN(C)C(=O)CN2CC3(CCNCC3)OC2=O)no1,-10.43
13,CCOCCCC(=O)Nc1cc(C(N)=O)ccc1N1CCCCC1,2.668
14,O=C(CSC1=NS(=O)(=O)c2cc(F)ccc2N1)c1ccccc1,100.3
15,COCCC(=O)N1CCCC1c1nc(C)c2c(n1)N(C)C(=O)CC2 (configuration not stated),147.7
16,CC(NC(=O)NCCCn1ccnc1)c1ccc2c(c1)CCC(=O)N2 (configuration not stated),-10.33
17,CC(=O)NCC(=O)N1CCC(C2CCN(Cc3ccc(Cl)cc3)C2)CC1 (configuration not stated),-7.699
18,Cc1ccc(N2C(=O)N[C@@H]3CCN(C(=O)C4CC4)[C@@H]3C2=O)cc1,11.16
19,CC(C)c1nccn1C(C)C(=O)NC1Cc2ccccc2C1 (configuration not stated),10.2
20,COCCN(C)CCN1CC2(CCN(C3CCSC3)CC2)OC1=O (configuration not stated),-12.17
21,O=C(c1ccccc1)C1CCN(c2cncc(-n3cccn3)n2)CC1,6.831
22,Cc1ccccc1CN(CCN(C)C)Cc1ncc[nH]1,-7.334
23,CC(=O)N1CCC(N[C@@H]2CO[C@H](CNC(=O)C3CCCC3)[C@H]2O)CC1,-17.04
24,Cn1cc(CC(=O)N2CCOC(c3nc(C(C)(C)C)n[nH]3)C2)cn1 (configuration not stated),-9.292
25,O=C(CSC1CCCC1)N1CCN(c2ccc(-n3cncn3)nn2)CC1,20.49

row,SMILES,Percent Effect [%]
1,CC(C)C1CN(C(=O)c2csc(CN(C)C)n2)CCC(=O)N1CC1CC1 (configuration not stated),-2.363
2,CCN1CC2(CNCCN(C(=O)Nc3ccccc3)C2)CC1=O.O=C(O)C(F)(F)F (configuration not stated),-17.66
3,Cc1ncsc1CN1C[C@@H](OCC2CC2)[C@H]2OCCC[C@H]21,-10.25
4,CCc1nc(Cn2nc(COC)oc2=O)cs1,8.463
5,CC(=O)N1CCC(C)(c2cc(C(=O)NCC(C)(C)C)nc(C)n2)CC1,109.7
6,O=S1(=O)CCC(n2cc(CNCC3(c4ccccc4)CC3)cn2)C1 (configuration not stated),4.552
7,CC(=O)Nc1nc(C(=O)NCc2ccc(N3CCCCCC3)nc2)cs1,26.65
8,CN(Cc1ccco1)Cc1ccccc1CNC(=O)c1cnccn1,7.808
9,COc1cc(OC)cc(C(=O)NCC(c2cccn2C)N2CCCC2)c1 (configuration not stated),93.86
10,COC[C@H]1CNC(=O)[C@@H]2CCN(Cc3cccc(C)n3)CC[C@H]12,-1.462
11,COCCN1C(=O)[C@]2(CC[C@@H]3CN(C(=O)NC(C)C)C[C@@H]32)N=C1C,32.84
12,Cc1cc(C)c(C(=O)N2CCOCC2c2c(C)nn(C)c2C)o1 (configuration not stated),101
13,O=C(CSCc1ccncc1)NCc1csc(Br)c1,146.4
14,COCCN1CCc2cc(C(=O)O)c(-c3ccoc3)nc2CC1.O=C(O)C(F)(F)F.O=C(O)C(F)(F)F,-9.804
15,COc1ccc(CN2CCO[C@H]3[C@H](OCCN4CCCC4)CC[C@@H]32)cc1.O=C(O)C(F)(F)F.O=C(O)C(F)(F)F,97.25
16,Cc1nc(C)c(CCNC(Cc2ccncc2)C(F)(F)F)s1 (configuration not stated),2.095
17,CCn1ncnc1CN1CCOC(Cc2cccc3ccccc23)C1 (configuration not stated),-5.971
18,Cc1cc(C2CCCN(C(=O)c3ccc(C)[nH]c3=O)C2)n[nH]1 (configuration not stated),8.066
19,OC(COc1ccc2c(c1)OCO2)CN1CC(n2cccn2)C1 (configuration not stated),-5.514
20,CCc1ccc(C(NC(=O)CCS(C)(=O)=O)C(C)(C)C)o1 (configuration not stated),18.74
21,Cc1noc([C@@]23CCO[C@@H]2CCN(C(=O)CCC(C)C)C3)n1,4.63
22,O=C(CSc1ccc2c(c1)OCCO2)NS(=O)(=O)c1ccccc1Cl,-4.158
